In PubChem BioAssay (NCATS) one finds Potency and z-score data, which are given here for 17 compounds.

SMILES strings stand for the structures. Inconclusive results are not listed. Active and inactive are the calls of the source. The call rests on the fitted dose curve.
Potency means the concentration at half of the fitted maximal effect.

A short description of the first assay: qHTS for identification of novel therapeutic agents for treatment of microphthalmiaassociated transcription factor (MiT) renal cell carcinoma (RCC) (AID 1963991). The settings on record: TFE3-RCC UOK109 viability, CellTiter-Glo, 48 h. Summed up:
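Curves over 11 concentrations were fitted to CellTiter-Glo luminescence, scaled between empty wells (0%) and DMSO (100%) viability. Cells were UOK109, UOK124 and UOK145 TFE3-fusion RCC lines at 500/well, exposed 48 hours at 37 C.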
(In general: In qHTS, concentration-response curves come from the screen itself.)
With `C[C@@]12OC(=O)[C@]1([C@@H](O)[C@@H]1C=CCCC1)NC(=O)[C@H]2CCCl`, the Potency is 66.2 nM (active).

Regarding `C[C@@H]1O[C@@H](O[C@@H]2C=C3CC[C@@H]4[C@@H](CC[C@]5(C)[C@H](c6ccc(=O)oc6)CC[C@@]45O)[C@@]3(C)CC2)[C@H](O)[C@H](O)[C@H]1O`, the Potency is 20.9 nM (active).

Take `CC[C@@H]1[C@@H](C)O[C@@](O)([C@@H](C)[C@H](O)[C@H](C)[C@H]2OC(=O)C=CC=C[C@@H](C)[C@@H]([C@@H](C)[C@@H](O)[C@H](C)[C@@]3(O)C[C@H](O[C@H]4C[C@H](O)[C@H](O)[C@H](C)O4)[C@H](CC)[C@@H](C)O3)OC(=O)C=CC=C[C@@H]2C)C[C@H]1O[C@H]1C[C@H](O)[C@H](O)[C@H](C)O1`: the Potency was 1050 nM (active).

As for `COC1=CC(C)=C[C@@H](C)[C@@H](O)[C@@H](C)CC(C)=CC=C[C@H](OC)[C@H]([C@@H](C)[C@@H](O)[C@H](C)[C@@]2(O)C[C@@H](O)[C@H](C)[C@@H](C(C)C)O2)OC1=O`, the Potency was 26400 nM (active).

For the compound `CC(C)(O)C=CC(=O)[C@](C)(O)[C@H]1[C@H](O)C[C@]2(C)[C@@H]3CC=C4[C@@H](C=C(O)C(=O)C4(C)C)[C@]3(C)C(=O)C[C@@]12C`, the Potency is 83.3 nM (active).

Staying with this assay, now noted: TFE3-RCC UOK109 viability, CellTiter-Glo, 48 h; measured here: UOK109 Z-AUC; stronger effect = lower value.
In turn, `CC(C)[C@]12O[C@@H]1[C@@H]1O[C@]13[C@]1(O[C@H]1C[C@@H]1C4=C(CC[C@@]13C)C(=O)OC4)[C@H]2O` registered a z-score of -3.4.

Take `CCC(=O)OC1CCC2C3CCC4=CC(=O)CC[C@@]4(C)C3CC[C@]12C` (some centres undefined): the z-score worked out at 0.231.

In turn, `CC(=O)OCC1=C(C(=O)O)N2C(=O)[C@@H](N)[C@@H]2SC1` returned a z-score of -1.76.

On to `CCOC(=O)c1cncn1[C@H](C)c1ccccc1`, for which the z-score stood at 1.85.

On to `c1cc2c(cc1[C@H]1OC[C@H]3[C@H]1CO[C@H]3c1ccc3c(c1)OCO3)OCO2`, for which the z-score is 0.442.

In turn, `C[C@]12COC(=O)C[C@@H]1CC[C@@H]1[C@H]2CC[C@@]2(C)[C@H]1CC[C@]2(C)O` showed a z-score of 0.93.

In turn, `C[C@H]([C@H](O)CCC(C)(C)O)[C@H]1CC[C@@]2(O)C3=CC(=O)[C@@H]4C[C@@H](O)[C@@H](O)C[C@]4(C)[C@@H]3CC[C@]12C` showed a z-score of 0.847.

The compound `C[C@@]12OC(=O)[C@]1([C@@H](O)[C@@H]1C=CCCC1)NC(=O)[C@H]2CCCl` returned a z-score of -1.51.

For `CC(O)=C(C#N)C(=O)Nc1cc(Br)ccc1Br`, the z-score stood at 0.277.

`C[C@@H]1O[C@@H](O[C@@H]2C=C3CC[C@@H]4[C@@H](CC[C@]5(C)[C@H](c6ccc(=O)oc6)CC[C@@]45O)[C@@]3(C)CC2)[C@H](O)[C@H](O)[C@H]1O` gave a z-score of -3.96.

`CC[C@@H]1[C@@H](C)O[C@@](O)([C@@H](C)[C@H](O)[C@H](C)[C@H]2OC(=O)C=CC=C[C@@H](C)[C@@H]([C@@H](C)[C@@H](O)[C@H](C)[C@@]3(O)C[C@H](O[C@H]4C[C@H](O)[C@H](O)[C@H](C)O4)[C@H](CC)[C@@H](C)O3)OC(=O)C=CC=C[C@@H]2C)C[C@H]1O[C@H]1C[C@H](O)[C@H](O)[C@H](C)O1` displayed a z-score of -1.85.

`C[C@H]1CCCC=CC2C[C@H](O)C[C@@H]2[C@H](O)C=CC(=O)O1` (some centres undefined) returned a z-score of -3.99.

`C#C[C@]1(O)C=C[C@@H]2[C@@H]3CCC4=CC(=O)CC[C@@H]4[C@H]3CC[C@@]21CC` returned a z-score of 1.02.

`COc1cc2cc(c1Cl)N(C)C(=O)C[C@H](OC(=O)C(C)C)[C@]1(C)O[C@H]1[C@H](C)[C@@H]1C[C@@](O)(NC(=O)O1)[C@H](OC)C=CC=C(C)C2` showed a z-score of -2.37.

Regarding `COC1=CC(C)=C[C@@H](C)[C@@H](O)[C@@H](C)CC(C)=CC=C[C@H](OC)[C@H]([C@@H](C)[C@@H](O)[C@H](C)[C@@]2(O)C[C@@H](O)[C@H](C)[C@@H](C(C)C)O2)OC1=O`, the z-score was -1.69.

Compound `COc1cccc2c1[C@]13CCN(CC4CC4)[C@H](C2)[C@]1(OC)CCC(=O)C3` returned a z-score of 0.6.

Regarding `CC(C)(O)C=CC(=O)[C@](C)(O)[C@H]1[C@H](O)C[C@]2(C)[C@@H]3CC=C4[C@@H](C=C(O)C(=O)C4(C)C)[C@]3(C)C(=O)C[C@@]12C`, the z-score was -3.73.

The same assay, now with this note: TFE3-RCC viability, CellTiter-Glo, 48 h; measured here: UOK124 Z-AUC; stronger effect = lower value.
`CC(C)[C@]12O[C@@H]1[C@@H]1O[C@]13[C@]1(O[C@H]1C[C@@H]1C4=C(CC[C@@]13C)C(=O)OC4)[C@H]2O`: the z-score is -3.26.

Compound `CCC(=O)OC1CCC2C3CCC4=CC(=O)CC[C@@]4(C)C3CC[C@]12C` (some centres undefined) displayed a z-score of 0.282.

Compound `CC(=O)OCC1=C(C(=O)O)N2C(=O)[C@@H](N)[C@@H]2SC1` came in with a z-score of 0.735.

Turning to `CCOC(=O)c1cncn1[C@H](C)c1ccccc1`, the z-score amounted to 0.442.

`c1cc2c(cc1[C@H]1OC[C@H]3[C@H]1CO[C@H]3c1ccc3c(c1)OCO3)OCO2` came in with a z-score of 0.255.

As for `C[C@]12COC(=O)C[C@@H]1CC[C@@H]1[C@H]2CC[C@@]2(C)[C@H]1CC[C@]2(C)O`, the z-score turned out to be 0.76.

In the case of `C[C@H]([C@H](O)CCC(C)(C)O)[C@H]1CC[C@@]2(O)C3=CC(=O)[C@@H]4C[C@@H](O)[C@@H](O)C[C@]4(C)[C@@H]3CC[C@]12C`, the z-score was found to be 0.683.

In turn, `C[C@@]12OC(=O)[C@]1([C@@H](O)[C@@H]1C=CCCC1)NC(=O)[C@H]2CCCl` had a z-score of -3.3.

With `CC(O)=C(C#N)C(=O)Nc1cc(Br)ccc1Br`, the z-score was 0.279.

`C[C@@H]1O[C@@H](O[C@@H]2C=C3CC[C@@H]4[C@@H](CC[C@]5(C)[C@H](c6ccc(=O)oc6)CC[C@@]45O)[C@@]3(C)CC2)[C@H](O)[C@H](O)[C@H]1O` returned a z-score of -3.13.

Turning to `CC[C@@H]1[C@@H](C)O[C@@](O)([C@@H](C)[C@H](O)[C@H](C)[C@H]2OC(=O)C=CC=C[C@@H](C)[C@@H]([C@@H](C)[C@@H](O)[C@H](C)[C@@]3(O)C[C@H](O[C@H]4C[C@H](O)[C@H](O)[C@H](C)O4)[C@H](CC)[C@@H](C)O3)OC(=O)C=CC=C[C@@H]2C)C[C@H]1O[C@H]1C[C@H](O)[C@H](O)[C@H](C)O1`, the z-score was -2.49.

`C[C@H]1CCCC=CC2C[C@H](O)C[C@@H]2[C@H](O)C=CC(=O)O1` (some centres undefined): the z-score was -3.69.

Turning to `C#C[C@]1(O)C=C[C@@H]2[C@@H]3CCC4=CC(=O)CC[C@@H]4[C@H]3CC[C@@]21CC`, the z-score turned out to be 0.666.

Compound `COc1cc2cc(c1Cl)N(C)C(=O)C[C@H](OC(=O)C(C)C)[C@]1(C)O[C@H]1[C@H](C)[C@@H]1C[C@@](O)(NC(=O)O1)[C@H](OC)C=CC=C(C)C2` gave a z-score of -3.1.

The compound `COC1=CC(C)=C[C@@H](C)[C@@H](O)[C@@H](C)CC(C)=CC=C[C@H](OC)[C@H]([C@@H](C)[C@@H](O)[C@H](C)[C@@]2(O)C[C@@H](O)[C@H](C)[C@@H](C(C)C)O2)OC1=O` had a z-score of -2.76.

`COc1cccc2c1[C@]13CCN(CC4CC4)[C@H](C2)[C@]1(OC)CCC(=O)C3` came in with a z-score of 0.387.

Compound `CC(C)(O)C=CC(=O)[C@](C)(O)[C@H]1[C@H](O)C[C@]2(C)[C@@H]3CC=C4[C@@H](C=C(O)C(=O)C4(C)C)[C@]3(C)C(=O)C[C@@]12C` showed a z-score of -2.29.
